Results on one sequence are retold here after PMC7862700, “An all-to-all approach to the identification of sequence-specific readers for epigenetic DNA modifications on cytosine”.

Holding throughout (test): DAPPL (digital affinity profiling via proximity ligation, sequencing); 10 mM Tris-HCl pH 7.5, 50 mM NaCl, 1 mM DTT, 4% glycerol, room temperature, 30 min; GST-TFs on glutathione beads, 16-mer random dsDNA library, 0.1% formaldehyde crosslink after washing; high values mean tight binding
What all share (details): protein: recombinant; tags: N-terminal GST; dsDNA, one strand shown

In one assay the target is T1, ELK1 (Homo sapiens, UniProt P19419 1-428).
T1 sequence: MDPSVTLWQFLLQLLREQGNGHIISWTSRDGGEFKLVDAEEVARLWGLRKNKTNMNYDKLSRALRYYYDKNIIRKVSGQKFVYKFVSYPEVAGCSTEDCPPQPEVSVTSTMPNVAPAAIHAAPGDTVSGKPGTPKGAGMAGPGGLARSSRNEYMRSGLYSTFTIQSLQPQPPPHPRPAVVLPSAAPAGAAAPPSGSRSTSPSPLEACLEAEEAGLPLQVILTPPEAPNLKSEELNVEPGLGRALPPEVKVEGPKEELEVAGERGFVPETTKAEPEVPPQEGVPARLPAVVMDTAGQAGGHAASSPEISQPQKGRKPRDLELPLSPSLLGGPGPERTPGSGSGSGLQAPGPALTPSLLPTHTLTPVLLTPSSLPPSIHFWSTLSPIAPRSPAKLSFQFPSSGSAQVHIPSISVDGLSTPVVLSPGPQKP
The method in brief:
(§1)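 Binding signal is each hexamer's read frequency for a factor divided by its frequency in the tag-only sample. The factors were GST-fused human transcription factors from yeast, captured on glutathione beads, DNA-barcoded and pooled with that sample. Pools were incubated with 200 nmole of a random double-stranded 16-mer DNA library in Tris/NaCl/DTT/glycerol buffer at room temperature for 30 min, then washed, crosslinked with 0.1% formaldehyde, proximity-ligated with BsaI/T4 ligase (1 h, 37 °C), PCR-amplified and sequenced on an Illumina NextSeq500.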

A further assay deals with T2, GABPA (Homo sapiens, UniProt Q06546 1-454).
T2 sequence: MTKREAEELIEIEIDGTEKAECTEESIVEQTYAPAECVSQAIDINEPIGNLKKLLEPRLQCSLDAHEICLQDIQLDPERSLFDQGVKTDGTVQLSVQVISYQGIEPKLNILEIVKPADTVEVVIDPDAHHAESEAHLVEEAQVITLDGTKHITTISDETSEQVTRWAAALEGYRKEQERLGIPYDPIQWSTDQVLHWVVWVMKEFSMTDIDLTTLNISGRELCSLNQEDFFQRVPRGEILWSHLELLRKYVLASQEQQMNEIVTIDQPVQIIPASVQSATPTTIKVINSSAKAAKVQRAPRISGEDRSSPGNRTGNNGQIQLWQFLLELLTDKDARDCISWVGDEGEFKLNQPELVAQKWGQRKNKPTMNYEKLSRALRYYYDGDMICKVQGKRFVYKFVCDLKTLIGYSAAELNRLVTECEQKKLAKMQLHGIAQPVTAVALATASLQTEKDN
The method in brief:
as §1

Another assay concerns the target T3, ERG (Homo sapiens, UniProt P11308 1-479).
T3 sequence: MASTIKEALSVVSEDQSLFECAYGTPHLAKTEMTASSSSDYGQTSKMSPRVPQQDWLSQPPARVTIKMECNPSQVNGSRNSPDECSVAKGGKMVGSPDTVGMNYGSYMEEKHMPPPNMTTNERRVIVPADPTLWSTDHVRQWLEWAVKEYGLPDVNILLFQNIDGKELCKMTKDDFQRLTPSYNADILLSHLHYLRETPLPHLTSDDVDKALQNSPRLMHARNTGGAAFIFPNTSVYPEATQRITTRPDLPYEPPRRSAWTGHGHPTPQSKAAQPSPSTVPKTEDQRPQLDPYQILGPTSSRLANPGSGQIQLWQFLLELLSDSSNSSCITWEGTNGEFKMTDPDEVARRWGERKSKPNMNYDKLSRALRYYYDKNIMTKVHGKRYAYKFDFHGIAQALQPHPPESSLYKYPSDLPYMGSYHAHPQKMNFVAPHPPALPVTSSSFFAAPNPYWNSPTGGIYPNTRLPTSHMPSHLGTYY
A digest of the protocol:
as §1

The next assay has as its target ELF1 (Homo sapiens, UniProt P32519 1-619). A digest of the protocol:
as §1

The target in a further assay is T4, EHF (Homo sapiens, UniProt Q9NZC4 1-300).
T4 sequence: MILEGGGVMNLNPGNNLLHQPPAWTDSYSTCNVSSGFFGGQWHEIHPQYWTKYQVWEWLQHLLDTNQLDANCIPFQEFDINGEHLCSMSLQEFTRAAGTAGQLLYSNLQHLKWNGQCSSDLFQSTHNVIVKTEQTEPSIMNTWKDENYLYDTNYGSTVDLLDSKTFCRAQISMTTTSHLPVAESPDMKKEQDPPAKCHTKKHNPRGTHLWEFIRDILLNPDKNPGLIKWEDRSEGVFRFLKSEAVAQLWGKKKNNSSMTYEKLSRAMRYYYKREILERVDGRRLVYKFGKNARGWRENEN
The method in brief:
as §1

Another assay deals with SPI1 (Homo sapiens, UniProt P17947 1-270). The method in brief:
as §1

For another assay, the target named is SPIB (Homo sapiens, UniProt Q01892 1-262). The method in brief: as §1
Another assay addresses T5, SPIC (Homo sapiens, UniProt Q8N5J4 1-248).
T5 sequence: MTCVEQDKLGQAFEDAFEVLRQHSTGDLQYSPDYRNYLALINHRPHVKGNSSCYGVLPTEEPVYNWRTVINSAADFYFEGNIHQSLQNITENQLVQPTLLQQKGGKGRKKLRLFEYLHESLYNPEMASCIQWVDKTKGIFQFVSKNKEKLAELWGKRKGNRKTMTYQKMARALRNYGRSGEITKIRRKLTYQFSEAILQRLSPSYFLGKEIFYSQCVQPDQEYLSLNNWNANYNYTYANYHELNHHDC
A digest of the protocol: as §1

The next assay has as its target ELF4 (Homo sapiens, UniProt Q99607 1-663). A digest of the protocol: as §1
The target of another assay is T6, ELK4 (Homo sapiens, UniProt P28324-2 1-405).
T6 sequence: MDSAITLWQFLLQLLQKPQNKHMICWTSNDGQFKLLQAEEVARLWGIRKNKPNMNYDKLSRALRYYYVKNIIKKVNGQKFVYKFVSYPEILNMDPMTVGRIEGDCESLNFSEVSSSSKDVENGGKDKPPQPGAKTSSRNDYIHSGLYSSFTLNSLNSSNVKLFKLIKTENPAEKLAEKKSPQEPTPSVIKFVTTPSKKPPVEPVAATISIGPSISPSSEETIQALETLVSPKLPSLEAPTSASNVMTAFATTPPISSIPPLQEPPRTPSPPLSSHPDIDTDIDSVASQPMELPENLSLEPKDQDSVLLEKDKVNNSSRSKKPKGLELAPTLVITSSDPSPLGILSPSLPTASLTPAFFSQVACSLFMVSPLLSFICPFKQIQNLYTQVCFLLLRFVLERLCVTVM
The method in brief: as §1

The target of the next assay is T7, ELF3 (Homo sapiens, UniProt P78545 1-371).
T7 sequence: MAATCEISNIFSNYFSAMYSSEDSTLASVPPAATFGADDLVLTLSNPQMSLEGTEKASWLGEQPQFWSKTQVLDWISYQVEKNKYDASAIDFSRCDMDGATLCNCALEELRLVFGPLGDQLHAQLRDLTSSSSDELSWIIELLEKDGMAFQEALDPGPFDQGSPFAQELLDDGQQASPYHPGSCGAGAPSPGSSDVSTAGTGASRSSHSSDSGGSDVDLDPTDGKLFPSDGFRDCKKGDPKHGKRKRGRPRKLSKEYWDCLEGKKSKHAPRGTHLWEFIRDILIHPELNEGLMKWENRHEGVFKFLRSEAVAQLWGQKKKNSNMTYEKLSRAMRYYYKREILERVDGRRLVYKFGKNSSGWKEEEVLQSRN
A digest of the protocol:
as §1

In the next assay the target is ETV1 (Homo sapiens, UniProt P50549 1-477). The method in brief: as §1
In the next assay the target is T8, ERF (Homo sapiens, UniProt P50548 1-548).
T8 sequence: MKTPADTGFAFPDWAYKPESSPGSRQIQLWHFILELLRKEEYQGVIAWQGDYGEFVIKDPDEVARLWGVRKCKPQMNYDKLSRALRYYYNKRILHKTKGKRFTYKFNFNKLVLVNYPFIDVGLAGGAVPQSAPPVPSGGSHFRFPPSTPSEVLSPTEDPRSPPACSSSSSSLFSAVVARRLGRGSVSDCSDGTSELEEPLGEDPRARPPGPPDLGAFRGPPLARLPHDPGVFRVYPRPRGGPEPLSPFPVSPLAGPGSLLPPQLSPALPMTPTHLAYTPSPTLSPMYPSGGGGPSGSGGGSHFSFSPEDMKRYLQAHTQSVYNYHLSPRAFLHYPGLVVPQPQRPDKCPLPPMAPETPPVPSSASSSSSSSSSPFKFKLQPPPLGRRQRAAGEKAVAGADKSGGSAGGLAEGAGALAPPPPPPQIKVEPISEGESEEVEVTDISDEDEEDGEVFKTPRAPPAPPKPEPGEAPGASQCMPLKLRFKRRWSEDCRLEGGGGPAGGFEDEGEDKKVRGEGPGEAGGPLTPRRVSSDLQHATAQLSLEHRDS
The method in brief:
as §1

The target of another assay is T9, SPDEF (Homo sapiens, UniProt O95238 1-335).
T9 sequence: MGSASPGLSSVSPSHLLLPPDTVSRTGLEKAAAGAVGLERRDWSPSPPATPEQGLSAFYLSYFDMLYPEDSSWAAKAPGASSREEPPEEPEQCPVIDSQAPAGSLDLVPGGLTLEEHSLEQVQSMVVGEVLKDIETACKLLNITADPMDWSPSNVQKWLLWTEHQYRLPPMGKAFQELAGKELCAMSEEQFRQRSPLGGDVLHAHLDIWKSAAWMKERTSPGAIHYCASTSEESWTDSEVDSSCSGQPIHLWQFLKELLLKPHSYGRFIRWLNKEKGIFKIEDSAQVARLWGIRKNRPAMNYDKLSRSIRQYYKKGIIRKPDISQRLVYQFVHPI
The method in brief:
as §1

Another assay deals with T10, ETV7 (Homo sapiens, UniProt Q9Y603 1-341).
T10 sequence: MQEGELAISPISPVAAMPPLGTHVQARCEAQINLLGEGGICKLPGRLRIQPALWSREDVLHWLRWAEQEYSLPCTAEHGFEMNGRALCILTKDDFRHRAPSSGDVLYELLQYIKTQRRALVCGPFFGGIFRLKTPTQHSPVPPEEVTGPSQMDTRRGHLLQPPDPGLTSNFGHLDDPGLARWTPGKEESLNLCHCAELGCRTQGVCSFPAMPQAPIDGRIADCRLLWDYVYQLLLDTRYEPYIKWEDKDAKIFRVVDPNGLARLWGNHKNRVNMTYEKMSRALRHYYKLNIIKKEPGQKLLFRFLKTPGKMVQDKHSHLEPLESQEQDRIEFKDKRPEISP
A digest of the protocol:
as §1

A further assay deals with T11, ETV3 (Homo sapiens, UniProt P41162-2 1-143).
T11 sequence: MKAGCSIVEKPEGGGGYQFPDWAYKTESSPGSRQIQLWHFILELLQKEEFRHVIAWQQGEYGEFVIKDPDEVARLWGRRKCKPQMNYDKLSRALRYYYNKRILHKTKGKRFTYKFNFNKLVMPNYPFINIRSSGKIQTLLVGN
The method in brief:
as §1

A further assay has as its target ETV6 (Homo sapiens, UniProt P41212 1-452). A digest of the protocol:
as §1

Sequence of ELF4 (Q99607 whole entry): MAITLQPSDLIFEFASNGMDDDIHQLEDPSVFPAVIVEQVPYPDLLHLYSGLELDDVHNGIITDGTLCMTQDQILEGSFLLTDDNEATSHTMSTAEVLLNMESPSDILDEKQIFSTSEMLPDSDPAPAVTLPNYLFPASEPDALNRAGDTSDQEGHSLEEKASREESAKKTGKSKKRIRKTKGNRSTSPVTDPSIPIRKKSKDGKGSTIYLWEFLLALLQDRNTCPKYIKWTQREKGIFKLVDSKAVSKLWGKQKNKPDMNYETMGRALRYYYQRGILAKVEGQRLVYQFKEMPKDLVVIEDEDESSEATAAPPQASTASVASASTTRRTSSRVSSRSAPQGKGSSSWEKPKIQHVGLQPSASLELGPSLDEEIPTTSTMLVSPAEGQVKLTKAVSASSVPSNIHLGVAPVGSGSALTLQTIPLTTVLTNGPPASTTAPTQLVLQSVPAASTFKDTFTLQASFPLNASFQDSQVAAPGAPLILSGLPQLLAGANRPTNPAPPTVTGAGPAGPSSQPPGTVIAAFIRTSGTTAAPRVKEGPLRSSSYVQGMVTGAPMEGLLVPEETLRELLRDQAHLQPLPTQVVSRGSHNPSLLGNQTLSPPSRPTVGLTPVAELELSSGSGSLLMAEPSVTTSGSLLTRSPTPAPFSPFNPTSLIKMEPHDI
Sequence of SPIB (Q01892 whole entry): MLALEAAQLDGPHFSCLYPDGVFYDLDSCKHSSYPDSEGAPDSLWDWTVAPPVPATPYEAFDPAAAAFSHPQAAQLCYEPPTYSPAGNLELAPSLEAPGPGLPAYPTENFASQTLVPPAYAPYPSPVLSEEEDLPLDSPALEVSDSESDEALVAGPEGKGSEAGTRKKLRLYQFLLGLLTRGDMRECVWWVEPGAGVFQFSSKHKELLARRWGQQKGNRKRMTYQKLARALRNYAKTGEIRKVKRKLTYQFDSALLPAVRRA
Sequence of ELF1 (P32519 whole entry): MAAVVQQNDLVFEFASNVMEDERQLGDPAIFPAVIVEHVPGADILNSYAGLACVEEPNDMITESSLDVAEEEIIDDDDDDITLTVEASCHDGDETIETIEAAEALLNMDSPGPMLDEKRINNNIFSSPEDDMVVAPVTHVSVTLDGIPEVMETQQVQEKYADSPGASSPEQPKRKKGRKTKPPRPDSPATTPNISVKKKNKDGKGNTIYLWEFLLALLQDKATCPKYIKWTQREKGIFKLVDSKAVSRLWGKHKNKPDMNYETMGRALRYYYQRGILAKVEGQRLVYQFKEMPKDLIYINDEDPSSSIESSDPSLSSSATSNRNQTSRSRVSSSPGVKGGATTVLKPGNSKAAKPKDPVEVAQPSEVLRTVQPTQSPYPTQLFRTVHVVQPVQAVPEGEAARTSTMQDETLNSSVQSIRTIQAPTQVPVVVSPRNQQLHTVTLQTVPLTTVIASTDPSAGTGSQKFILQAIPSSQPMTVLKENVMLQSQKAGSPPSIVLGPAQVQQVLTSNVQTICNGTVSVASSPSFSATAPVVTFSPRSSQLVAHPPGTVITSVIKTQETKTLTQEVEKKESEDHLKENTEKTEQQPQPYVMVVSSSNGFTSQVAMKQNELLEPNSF
Sequence of ETV1 (P50549 whole entry): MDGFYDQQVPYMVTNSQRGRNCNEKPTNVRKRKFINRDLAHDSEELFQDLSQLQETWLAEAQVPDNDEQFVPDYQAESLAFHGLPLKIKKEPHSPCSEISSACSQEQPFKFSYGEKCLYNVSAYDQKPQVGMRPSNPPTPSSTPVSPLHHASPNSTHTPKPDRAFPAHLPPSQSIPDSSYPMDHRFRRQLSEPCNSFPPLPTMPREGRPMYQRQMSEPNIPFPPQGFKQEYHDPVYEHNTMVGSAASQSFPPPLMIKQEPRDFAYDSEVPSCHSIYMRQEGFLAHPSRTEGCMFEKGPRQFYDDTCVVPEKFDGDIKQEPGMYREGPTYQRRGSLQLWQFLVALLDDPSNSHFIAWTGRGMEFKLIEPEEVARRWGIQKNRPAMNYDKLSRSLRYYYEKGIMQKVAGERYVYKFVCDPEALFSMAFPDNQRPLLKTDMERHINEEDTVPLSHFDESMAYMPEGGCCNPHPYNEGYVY
Sequence of ETV6 (P41212 whole entry): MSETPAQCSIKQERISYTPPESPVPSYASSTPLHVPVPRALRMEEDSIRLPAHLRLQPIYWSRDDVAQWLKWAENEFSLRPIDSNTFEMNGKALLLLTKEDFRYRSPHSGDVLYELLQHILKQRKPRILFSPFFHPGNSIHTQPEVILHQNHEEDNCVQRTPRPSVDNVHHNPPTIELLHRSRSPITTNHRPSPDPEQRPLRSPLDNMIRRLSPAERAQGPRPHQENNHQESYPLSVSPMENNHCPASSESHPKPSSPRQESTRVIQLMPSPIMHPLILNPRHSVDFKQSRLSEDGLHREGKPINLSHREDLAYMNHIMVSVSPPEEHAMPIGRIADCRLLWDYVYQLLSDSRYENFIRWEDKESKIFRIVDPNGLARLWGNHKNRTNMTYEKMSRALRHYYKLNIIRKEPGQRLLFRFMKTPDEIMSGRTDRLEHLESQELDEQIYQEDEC

As to GCACCT, the binding signal with ELK1 is 1.01 fold enrichment (6-mer frequency, TF over GST control); with GABPA, 1.12 fold enrichment (6-mer frequency, TF over GST control); with ERG, 1.07 fold enrichment (6-mer frequency, TF over GST control); with ELF1, 1.16 fold enrichment (6-mer frequency, TF over GST control); with EHF it was 1.18 fold enrichment (6-mer frequency, TF over GST control); in the assay with SPI1 it was 1.05 fold enrichment (6-mer frequency, TF over GST control). The binding signal in the assay with SPIB was 1.13 fold enrichment (6-mer frequency, TF over GST control); in the assay with SPIC, 1 fold enrichment (6-mer frequency, TF over GST control); with ELF4 it was 1.13 fold enrichment (6-mer frequency, TF over GST control); with ELK4 it was 1.16 fold enrichment (6-mer frequency, TF over GST control); in the assay with ELF3, 1.06 fold enrichment (6-mer frequency, TF over GST control); with ETV1 it was 1.1 fold enrichment (6-mer frequency, TF over GST control). Further, the binding signal is 1.29 fold enrichment (6-mer frequency, TF over GST control) with ERF; 1.09 fold enrichment (6-mer frequency, TF over GST control) in the assay with SPDEF; 1.11 fold enrichment (6-mer frequency, TF over GST control) in the assay with ETV7; 1.13 fold enrichment (6-mer frequency, TF over GST control) with ETV3; 1.12 fold enrichment (6-mer frequency, TF over GST control) with ETV6.
